# Bioassay records: PubChem, Sanford-Burnham Center for Chemical Genomics
# DUSP3 inh – VHR1 phosphatase inhibitors, primary screen, biochemical, colorimetric, HTS; recombinant VHR phosphatase, colorimetric substrate read-out; inhibition, % at 20 µM; 50,000 compounds, 0.7% hits; in the data active = inhibition above about 60%
# Target sequence (P51452 whole entry, looked up): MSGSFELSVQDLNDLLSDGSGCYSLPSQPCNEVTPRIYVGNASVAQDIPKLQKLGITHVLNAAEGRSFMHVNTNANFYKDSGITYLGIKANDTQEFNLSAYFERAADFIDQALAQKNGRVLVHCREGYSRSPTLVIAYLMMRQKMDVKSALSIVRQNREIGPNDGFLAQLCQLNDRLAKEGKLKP
# * = called active by the depositor. This excerpt belongs to a sample that is enriched for hits.
SMILES,DUSP3 inh
CCC1=NN2C(=N)/C(=C/c3ccc(-c4cccc([N+](=O)[O-])c4)o3)C(=O)N=C2S1,0
CN1C(=O)NC(=O)/C(=C\c2ccc(Cl)cc2Cl)C1=O,-5
CCN(C(=O)c1cccc([N+](=O)[O-])c1C)C1CCCCC1,15
CCc1cc(C)nc2cc(-c3ccccc3)nn12,-14
O=C(CCCOc1ccc(Cl)cc1Cl)n1cnc2ccccc21,-6
COc1ccc2noc3c2c1C(=O)c1ccccc1-3,-9
CCOC(=O)C1=C(C)N=c2s/c(=C\c3ccc(-c4cc([N+](=O)[O-])ccc4C)o3)c(=O)n2C1c1ccc2c(c1)OCO2 (stereo unspecified),-35
COc1ccc(C2=C/C(=C/c3ccc(I)o3)C(=O)O2)cc1,1
CSCCC(C(=O)O)N1C(=O)/C(=C\c2ccc(-c3ccc([N+](=O)[O-])cc3)o2)SC1=S (stereo unspecified),81*
Cc1ccn2c(-c3csc(Nc4cccc(O)c4)n3)c(C)nc2c1,67*
COc1ccc(/C(C)=N/N2C(=O)c3ccccc3C2=O)cc1,-4
COC(=O)c1ccc(-n2c(C)cc(/C=C3\NC(=S)NC3=O)c2C)cc1,111*
CC(C)C(C(=O)O)N1C(=O)/C(=C/c2ccc(N(C)C)cc2)SC1=S (stereo unspecified),45
CCC(=O)N1c2ccccc2NC2=C(C(=O)CC(c3ccccc3)C2)C1c1cccc(Br)c1 (stereo unspecified),4
Oc1ccc2ccccc2c1/C=N/N1CCN(Cc2cccc3ccccc23)CC1,1
Cc1ccc(S(=O)(=O)N(CC(O)CN2CCOCC2)c2cccc3ccccc23)cc1 (stereo unspecified),-6
COc1cccc(-c2cc(C(=O)Nc3sc(C)c(C)c3C(N)=O)c3ccccc3n2)c1,7
Cc1c(C(=O)OC(C)C)sc(NC(=O)c2ccccc2F)c1C#N,-33
O=C1NC(=S)N(c2cccc(Br)c2)C(=O)/C1=C/c1ccc(-c2ccc(C(=O)O)cc2)o1,92
CCOC(=O)C1=NNC(C(=O)c2ccc(Cl)cc2)C1c1ccc(OC)cc1 (stereo unspecified),115*
COc1ccccc1CNC(=O)Cc1ccc(Cl)cc1,-22
CCC(=O)N1c2ccccc2NC2=C(C(=O)CC(c3ccccc3)C2)C1c1ccc(F)cc1 (stereo unspecified),113*
COc1ccc(S(=O)(=O)N(CC(=O)N=Nc2c(O)[nH]c3ccccc23)c2cc(C)cc(C)c2)cc1OC,-23
O=C(Nc1cccc(Br)c1)C1C2CCC3C(CCC21)C3(Cl)Cl (stereo unspecified),-2
O=C1CC(c2ccccc2)CC2=C1C(c1cccc(Cl)c1Cl)Nc1ccccc1N2 (stereo unspecified),2
SMILES,DUSP3 inh
CN1C(=O)/C(=C\c2ccc(-c3ccc(F)c(Cl)c3)o2)SC1=S,-2
Cn1/c(=N/N=C/C=C/c2ccco2)sc2ccccc21,114*
Clc1ccccc1CN1CCN(N=Cc2ccc(Br)cc2)CC1,-1
Cc1sc(NC(=O)c2cc(-c3cccs3)nc3ccccc23)c(C(N)=O)c1C,88*
COc1cccc(/C=C2\SC(=S)N(CC(=O)Nc3nccs3)C2=O)c1,-6
CCOC(=O)C1=NNC2C(=O)N(c3ccccc3C)C(=O)C12 (stereo unspecified),-5
C=CCN1C(=O)/C(=C\c2cccc(OS(=O)(=O)c3ccc(C)cc3)c2)SC1=S,-10
O=C(Nc1ccc(Cl)cc1)c1ccc(-c2cccc(Cl)c2)o1,22
CN1C(=O)/C(=C/c2ccc(-c3ccc([N+](=O)[O-])cc3)o2)SC1=S,8
Cc1ccccc1C1=N/C(=C\c2ccc(Br)o2)C(=O)O1,0
CC1CCCCN1C(=O)c1cc2nc(-c3cccs3)cc(C(F)(F)F)n2n1 (stereo unspecified),-38
CCOC(=O)C1(C)C=C(O)C(=O)N1c1ccc(Br)cc1 (stereo unspecified),-18
O=C(CSc1ccc(C(=O)O)cc1)Nc1ccccc1,-36
COc1ccc(OC)c(NC(=O)CN(c2ccc(C)c(Cl)c2)S(C)(=O)=O)c1,6
COC(=O)c1ccc(NC(=O)C2(C)CC3c4ccccc4C2c2ccccc23)cc1 (stereo unspecified),-4
COc1ccc(C2Nc3ccc(C(=O)c4ccccc4)cc3NC3=C2C(=O)CCC3)c(OC)c1 (stereo unspecified),68*
COc1cccc(/C=C2/C(=O)NC(=O)N(c3cccc(C)c3)C2=O)c1O,107*
COc1ccccc1/C=N/Nc1cc(N2CCCC2)nc(N2CCCC2)n1,9
CCOc1cc(/C=C(\C#N)C(=O)NC(C)c2ccccc2)ccc1O (stereo unspecified),-1
CCCOC(=O)c1c(NC(=O)c2c(-c3ccccc3)noc2C)sc2c1CCCCC2,-9
CCOC(=O)c1[nH]cnc1C(=O)Nc1ccc(Br)cc1,-22
CCOC(=O)c1c(N)sc(C)c1-c1ccc(OCC)cc1,5
CCOc1ccc(N2C(=O)/C(=C/c3ccc(C)o3)C(=O)NC2=S)cc1,23
COc1ccc(C(NS(=O)(=O)c2ccc3ccccc3c2)c2ccccc2)cc1 (stereo unspecified),10
COc1ccc(CC(=O)Nc2ccc(Br)c(C)c2)cc1OC,3
SMILES,DUSP3 inh
CCCOC(=O)c1ccc(NC(=O)c2ccc(-c3cccc(Cl)c3)o2)cc1,109*
COc1ccc(/C=N/NC(=O)COc2ccccc2Br)cc1,-2
COc1ccc(C2C3C(=O)N(c4ccccc4)C(=O)C3N3CCCN23)cc1 (stereo unspecified),89*
Cc1cccc(NC(=O)c2cc(-c3cccs3)nc3ccccc23)c1,-11
CCOC(=O)c1sc(NC(=O)CN2CCOCC2)c(C(=O)OCC)c1C,-9
Cc1ccc(C(=O)/C=C/c2ccc(-c3ccc(Cl)cc3)o2)cc1,5
Cc1ccc([N+](=O)[O-])cc1-c1ccc(/C=C2/C(=O)NC(=O)N(c3ccccc3)C2=O)o1,43
CCOC(=O)C1=C(C)NC(SCC(N)=O)=C(C#N)C1c1cccc([N+](=O)[O-])c1 (stereo unspecified),-30
Cn1c(O)c(/C=C2/C=CC=N2)c(=O)n(-c2ccccc2)c1=S,69*
O=C(O)C(Cc1ccccc1)NC(=S)Nc1ccccc1 (stereo unspecified),99*
Cc1nc(C)c(-c2csc(Nc3ccc(O)cc3)n2)s1,68
CC1=C(C#N)c2nc(N)c(C#N)c(C)c2/C1=C\c1ccc(-c2cccc(Cl)c2)o1,17
CSc1ccc(C2NC(=O)c3ccccc3N2)cc1 (stereo unspecified),14
Cc1cc(C)cc(-n2c(O)c(/C=C3\C=Nc4ccccc43)c(=O)[nH]c2=O)c1,-14
Cc1ccc(-n2c(O)c(/C=C3\C=Nc4ccccc43)c(=O)[nH]c2=S)cc1,64*
COc1ccc(Cl)cc1C(=O)Nc1ccc(N(C)C)cc1,-15
CCC(=O)N1c2ccc3ccccc3c2C2C=CCC2C1c1ccc(F)cc1 (stereo unspecified),8
CCCCOC(=O)c1ccc(NC(C)=O)cc1,-14
Oc1ccc(C2Nc3ccc4ccccc4c3C3C=CCC32)cc1 (stereo unspecified),76*
O=C1CC(c2ccc(F)c(Br)c2)c2ccc3ccccc3c2N1 (stereo unspecified),-8
CCOC(=O)C1=NNC2C(=O)N(c3cc(OC)ccc3OC)C(=O)C12 (stereo unspecified),-3
Cc1cc(C=O)c(C)n1-c1ccc([N+](=O)[O-])cc1,6
